We go through five molecules from PubChem BioAssay.

Assay [1] in a line: A549 cell viability effects, profiling panel, calcein-AM fluorescence, 48 h, basal (AID 1162). Also: test concentration not given here. Particulars: higher = more signal.
A short description of assay [2]: adipocyte viability effects, profiling panel, cell-based, 3T3-L1 adipocytes, calcein-AM fluorescence, 48 h, basal (AID 1163). Also: test concentration not given here. Particulars: 3T3-L1 adipocytes viability, higher = more signal.
Assay [3] is described as follows: HepG2 cell viability effects, profiling panel, calcein-AM fluorescence, 48 h, basal (AID 1164). Also: test concentration not given here. Particulars: higher = more signal.
The nature of assay [4]: MM1S cell viability effects, profiling panel, calcein-AM fluorescence, 48 h, basal (AID 1165).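 Also: viability of MM1S multiple myeloma cells under basal unstimulated conditions; test concentration not given here.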 Particulars: higher = more signal.
Assay [5] in a line: basal RPMI8226 viability, no added stimulus, profiling panel, cell-based, calcein-AM fluorescence, 48 h, PK04 Diversity Set (AID 1166).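 Also: cells grown under basal conditions without added stimulus; test concentration not given here.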 Particulars: RPMI8226 myeloma viability, higher = more signal.
Assay [6] in a line: basal HepG2 mitochondrial membrane potential changes, profiling panel, cell-based, JC-1 fluorescence, 24 h, 100 nL compound (AID 1167). Also: test concentration not given here. Particulars: higher = more signal.
A short description of assay [7]: basal 3T3-L1 adipocyte mitochondrial potential changes, profiling panel, cell-based, JC-1 fluorescence, 3T3-L1 adipocytes, 24 h, 100 nL compound (AID 1168). Also: test concentration not given here. Particulars: JC-1 mitochondrial fluorescence, higher = more signal, called active from +8 up or from −8 down.
Assay [8] can be described thus: basal RPMI8226 mitochondrial membrane potential changes, profiling panel, cell-based, JC-1 fluorescence, 24 h, 100 nL compound (AID 1169). Also: test concentration not given here. Particulars: RPMI8226 myeloma, JC-1 mitochondrial potential fluorescence, higher = more signal.
Assay [9] in a line: basal MM1S mitochondrial membrane potential changes, profiling panel, cell-based, JC-1 fluorescence, 24 h, 100 nL compound (AID 1170). Also: test concentration not given here. Particulars: higher = more signal.
Assay [10] in a line: A549 lung cancer cell viability effects, profiling panel, resazurin fluorescence, 24 h, PK04 Diversity Set (AID 1171). Also: test concentration not given here. Particulars: higher = more signal, called active from +8 up or from −8 down.
Assay [11] in a line: HepG2 liver cancer cell viability effects, profiling panel, resazurin fluorescence, 24 h, PK04 Diversity Set (AID 1172). Also: test concentration not given here. Particulars: higher = more signal.
Assay [12] is described as follows: basal S. cerevisiae growth modulation, no modifier, primary screen, OD600, strain BY4716, 24 h, basal condition (AID 1173). Particulars: OD600, 24 h, higher = more signal, called active from +8 up or from −8 down.
The nature of assay [13]: MM1S myeloma cell viability, profiling panel, resazurin fluorescence, basal, 24 h, PK04 Diversity Set (AID 1174).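 Also: MM1S multiple myeloma cell line; test concentration not given here.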 Particulars: higher = more signal, called active from +8 up or from −8 down. (Alamar Blue is a resazurin reagent that responds to reducing activity.)
The target in assay [14] is Dihydroorotate dehydrogenase (quinone), mitochondrial (Plasmodium falciparum (isolate 3D7)) (UniProt Q08210). Kind of assay: PfDHODH enzyme inhibitors, primary screen, biochemical, C-terminal His tag, absorbance 600 nm (AID 1175).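 Also: recombinant parasite enzyme with a five histidine tag at its C terminus; test concentration not given here.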 Particulars: DCIP absorbance 600 nm, higher = more signal, called active from +8 up or from −8 down.
Sequence of Dihydroorotate dehydrogenase (quinone), mitochondrial (Plasmodium falciparum (isolate 3D7)) (Q08210 whole entry, looked up): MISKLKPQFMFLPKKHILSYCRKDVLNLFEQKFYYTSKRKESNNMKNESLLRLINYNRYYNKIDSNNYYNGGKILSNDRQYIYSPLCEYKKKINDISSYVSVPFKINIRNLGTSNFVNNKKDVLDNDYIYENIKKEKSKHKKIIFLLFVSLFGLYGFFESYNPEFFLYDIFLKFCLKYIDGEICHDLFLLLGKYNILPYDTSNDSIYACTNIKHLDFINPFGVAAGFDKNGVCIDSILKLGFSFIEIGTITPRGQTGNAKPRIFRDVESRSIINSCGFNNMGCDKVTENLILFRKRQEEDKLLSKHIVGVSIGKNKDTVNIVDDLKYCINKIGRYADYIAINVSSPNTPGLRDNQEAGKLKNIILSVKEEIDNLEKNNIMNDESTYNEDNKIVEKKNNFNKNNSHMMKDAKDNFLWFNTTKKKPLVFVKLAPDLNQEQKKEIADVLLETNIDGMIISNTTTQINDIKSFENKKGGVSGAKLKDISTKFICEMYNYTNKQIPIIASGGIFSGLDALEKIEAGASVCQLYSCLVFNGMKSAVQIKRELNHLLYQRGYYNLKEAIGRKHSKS
A short description of assay [15]: P. aeruginosa biofilm formation inhibitors, primary screen, strain PAO1, LB-PBS medium, absorbance 600 nm (AID 1176). Also: test concentration not given here. Particulars: P. aeruginosa PAO1 growth/biofilm, A600, 12 h; higher = more signal.
Assay [16] can be described thus: S. cerevisiae RM11-1a growth modifiers, primary screen, strain RM11-1a, OD600, basal, 24 h (AID 1177).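 Also: cultures grown under basal conditions with no added stressor; test concentration not given here.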 Particulars: OD600, 24 h, higher = more signal, called active from +8 up or from −8 down.
Assay [17] is described as follows: E. coli acrAB mutant growth effects, primary screen, E. coli filamentation inducers, strain DRC39, OD650, 24 h (AID 1178).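 Also: growth measured as culture turbidity by optical density at 650 nm; test concentration not given here.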 Particulars: higher = more signal, called active from +8 up or from −8 down.
Assay [18] in a line: E. coli acrAB mutant growth effects, primary screen, E. coli filamentation inducers, strain DRC39, OD650, 48 h (AID 1179).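 Also: screen aims at cell division blockers that make cells filament.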 Particulars: E. coli DRC39 delta-acrAB growth, higher = more signal, called active from +8 up or from −8 down.
Assay [19] is described as follows: RPMI8226 myeloma cell viability, profiling panel, resazurin fluorescence, basal, 24 h, PK04 Diversity Set (AID 1180).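 Also: RPMI8826 multiple myeloma cell line at 5000 cells per well; test concentration not given here.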 Particulars: higher = more signal.
In assay [20] the target is E3 ubiquitin-protein ligase XIAP (Homo sapiens) (UniProt P98170). Kind of assay: XIAP binders, primary screen, biophysical, small-molecule microarray, fluorescence 635 nm (AID 1181).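 Also: score merges 667 nm emission and signal to noise over triplicate slides.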 Particulars: small-molecule microarray binding, higher = more signal.
Sequence of E3 ubiquitin-protein ligase XIAP (Homo sapiens) (P98170 whole entry, looked up): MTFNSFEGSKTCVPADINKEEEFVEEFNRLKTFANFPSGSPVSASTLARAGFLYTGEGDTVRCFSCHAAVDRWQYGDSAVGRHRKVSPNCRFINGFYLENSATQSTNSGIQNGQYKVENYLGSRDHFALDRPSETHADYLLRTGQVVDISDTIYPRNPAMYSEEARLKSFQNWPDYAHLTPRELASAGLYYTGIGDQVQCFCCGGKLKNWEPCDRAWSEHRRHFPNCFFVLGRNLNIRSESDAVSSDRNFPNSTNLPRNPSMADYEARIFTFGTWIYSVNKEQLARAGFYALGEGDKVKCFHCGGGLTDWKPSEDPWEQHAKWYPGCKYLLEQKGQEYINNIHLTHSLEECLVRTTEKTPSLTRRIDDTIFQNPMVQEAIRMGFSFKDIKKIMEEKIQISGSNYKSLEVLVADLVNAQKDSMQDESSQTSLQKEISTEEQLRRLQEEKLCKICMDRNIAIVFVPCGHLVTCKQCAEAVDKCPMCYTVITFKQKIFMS

“And” between values parts separate entries of the source, which are not always exact repeats. Identical values can stand only once. The source made the active and inactive calls. Unless noted, no rule for the calls is given here.

For the molecule `Cc1cc2c(nc1C)CCCN2CC(C)ON=C[C@@H](C)[C@H](OCc1ccccc1)C(C)C` (stereo not given in full), the z-score in assay [1] was -0.351; in [2] it was -0.641; in [3], 0.122; in assay [4], -1.24; in assay [5], -0.583; in [6], -0.741. Also, the z-score is -0.827 (inactive) in assay [7]; 0.708 in assay [8]; -0.483 in assay [9]; -0.522 (inactive) in [10]; -0.524 in assay [11]; -0.0028 (inactive) in assay [12]. The z-score in assay [13] is -0.567 (inactive); in assay [15] it was -0.172 (inactive); in assay [16], 0.776 (inactive); in assay [17], -0.0901 (inactive); in assay [18] it was -0.549 (inactive); in [19] it was -0.394. In addition, the composite z-score in [14] was 0.103 (inactive); in assay [20], 0.0546.

In the case of `C=CCN1C(=O)[C@]2(O[C@H](CCn3cc(CCO)nn3)[C@@H]([Si](C)(C)c3ccc(OC)cc3)[C@@H]2C)c2cc(N3C(=O)c4cccc5cccc3c45)ccc21`, the z-score is -3.83 and -4.13 in assay [1]; -1.83 and -2.41 in assay [2]; -4.65 and -4.73 in assay [3]; -2.66 and -2.87 in [4]; -4.33 and -4.37 in assay [5]; -1.51 and 1.37 in assay [6]. For the same molecule, the z-score in [7] is 5.29 (inactive) and 4.16 (inactive); in assay [8], -0.877 and -0.786; in [9], -2.27 and -1.98; in assay [10], -6.11 (inactive); in assay [11], -6.38 and -6.41; in [12], 1.99 (inactive) and 1.56 (inactive). The z-score in assay [13] is -9.01 (active) and -9.12 (active); in [15], 0.355 (inactive) and 1.15 (inactive); in assay [16], 4.03 (inactive) and 3.23 (inactive); in assay [17], 1.91 (inactive) and 1.72 (inactive); in [18], 0.906 (inactive) and 0.389 (inactive); in assay [19] it was -6.26 and -6.25. Further, the composite z-score in assay [14] is 1.19 (inactive) and 1.35 (inactive); in assay [20], -0.178 and 0.0256.

With `CCOC(=O)NN=C1C[C@@H](O)[C@@H](O)[C@@H]2[C@@H]3C(=O)N(Cc4ccc5c(c4)OCO5)C(=O)[C@@H]3CC[C@@H]12`, the z-score in assay [1] is 1.24; in assay [2] it was -0.54; in [3], 0.32; in assay [4], 0.511; in assay [5], 0.466; in assay [6], 0.598. Besides, the z-score in assay [7] was 1.11 (inactive); in assay [8], 0.612; in assay [9], -1.25; in assay [10], 0.0533 (inactive); in assay [11], 0.321; in assay [12] it was -0.143 (inactive). Besides, the z-score was 0.591 (inactive) in [13]; 0.246 (inactive) in assay [15]; 0.52 (inactive) in [16]; 0.69 (inactive) in assay [17]; 0.819 (inactive) in assay [18]; 0.457 in assay [19]. Further, the composite z-score in assay [14] was -0.225 (inactive); in assay [20], -0.492.

For the molecule `Cc1ccc(S(=O)(=O)N[C@H]2COC(=O)[C@@H](Cc3ccccc3)NC(=O)[C@@H](C)COC(=O)CC=C[C@@H]2C)cc1`, the z-score in assay [1] was 0.671 and -0.545; in assay [2], -0.433 and 1.08; in assay [3], 0.364 and -1.68; in assay [4], -1.13 and 1.05; in assay [5], -0.372 and -0.784; in assay [6] it was 0.0571 and -0.176. The z-score was -0.517 (inactive) and -0.812 (inactive) in assay [7]; -0.259 and 0.107 in assay [8]; 0.242 and -1.28 in assay [9]; 0.0258 (inactive) and 0.392 (inactive) in [10]; 0.328 and 0.224 in assay [11]; -0.207 (inactive) and -0.631 (inactive) in [12]. Moreover, the z-score in assay [13] was 0.0731 (inactive) and -0.209 (inactive); in assay [15] it was -0.814 (inactive) and -0.479 (inactive); in [16], 0.0658 (inactive) and 0.0386 (inactive); in assay [17], 0.046 (inactive) and -0.0139 (inactive); in assay [18], -0.479 (inactive) and 0.385 (inactive); in [19], 0.0023 and 0.238. Further, the composite z-score in [14] is -0.395 (inactive) and -0.412 (inactive); in assay [20] it was -0.259 and -0.469.

In the case of `C=CCN(C(=O)C1N(CCOCCO)C(=O)C2C(C(=O)O)C3C=CC21O3)c1ccc(OC)cc1` (stereo not given), the z-score was -0.0891 and 0.163 in assay [1]; -0.24 and 0.366 in [2]; 0.136 and 0.857 in assay [3]; 0.963 and -0.688 in [4]; -0.25 and 0.0863 in assay [5]; 0.191 and -1.15 in assay [6]. Besides, the z-score in assay [7] is 0.124 (inactive) and 1.32 (inactive); in assay [8] it was -0.0484 and 0.126; in [9], 1.01 and 0.642; in assay [10], -0.237 (inactive) and 0.168 (inactive); in [11], 0.0057 and 0.18; in [12] it was -0.174 (inactive) and -0.731 (inactive). Further, the z-score is 0.267 (inactive) and -0.0413 (inactive) in assay [13]; -0.276 (inactive) and -0.0963 (inactive) in assay [15]; -0.478 (inactive) and -0.298 (inactive) in assay [16]; 0.556 (inactive) and 1.24 (inactive) in [17]; 0.2 (inactive) and 0.638 (inactive) in assay [18]; -0.0424 and 0.0858 in assay [19]. Moreover, the composite z-score in assay [14] is -0.511 (inactive) and -4.53 (inactive); in assay [20], 0.0637 and 0.0264.
